According to ChEMBL document CHEMBL4513141, “CO-ADD screening of NIH (USA) - Clinical Collection” (2021):
Entries with a potency or affinity are not part of this list.

These compounds were tested on Escherichia coli. Details: Concentration 20 uM; ASSAY_TEST Inhibition of Bacterial Growth; detection method Absorption (OD600); MEDIA CAMHB; plate type 384well; NBS; CORNING #3640; time 18 hr.

Question: `CCN(CC)CC1CCCCN1CC(=O)N1c2ccccc2C(=O)Nc2cccnc21` (stereo not drawn) [OTENZEPAD] was tested. Which Inhibition did it give?
Answer: 5.55%

Question: Which Inhibition does the source give for `O=C(O)c1cc(-c2ccc(F)cc2F)ccc1O` [DIFLUNISAL] here?
Answer: 6.27%

Question: For `CCC1=C[C@H]2CN(C1)Cc1c([nH]c3ccccc13)[C@@](C(=O)OC)(c1cc3c(cc1OC)N(C)[C@H]1[C@@](O)(C(=O)OC)[C@H](OC(C)=O)[C@]4(CC)C=CCN5CC[C@]31[C@@H]54)C2.O=C(O)C(O)C(O)C(=O)O.O=C(O)C(O)C(O)C(=O)O`, which Inhibition is on record?
Answer: 2.61%

Question: How did the Inhibition turn out when `CC(=O)Nc1ccc(CC(=O)O)cc1` [ACTARIT] was run?
Answer: 3.54%

Question: Which Inhibition does the source give for `Nc1nc(=O)c2nc(CNc3ccc(C(=O)N[C@@H](CCC(=O)O)C(=O)O)cc3)cnc2[nH]1` [FOLIC ACID] here?
Answer: -0.13%

Question: How did the Inhibition turn out when `CCCCC(=O)OC1(C(=O)CO)CCC2C3CCC4=CC(=O)CCC4(C)C3C(O)CC21C` (stereo not drawn) was run?
Answer: 3.22%

Question: Which Inhibition does the source give for `CC(C)NCC(O)c1ccc(NS(C)(=O)=O)cc1.Cl` (stereo not drawn) [SOTALOL HYDROCHLORIDE] here?
Answer: 5.97%

Question: How did the Inhibition turn out when `CCN(CC)CCOC(=O)C1(C2CCCCC2)CCCCC1.Cl` [DICYCLOMINE HYDROCHLORIDE] was run?
Answer: 0.37%

Question: `CCc1ccc(CCOc2ccc(CC3SC(=O)NC3=O)cc2)nc1.Cl` (stereo not drawn) [PIOGLITAZONE HYDROCHLORIDE] was tested. Which Inhibition did it give?
Answer: -0.97%

Question: `Oc1ncc(F)cn1` was tested. Which Inhibition did it give?
Answer: 10.23%

Question: `CN(C)CC[C@@H](c1ccc(Br)cc1)c1ccccn1.O=C(O)/C=C\C(=O)O` [DEXBROMPHENIRAMINE MALEATE] was tested. Which Inhibition did it give?
Answer: 5.01%

Question: How did the Inhibition turn out when `CCCc1nc(C)c2c(O)nc(-c3cc(S(=O)(=O)N4CCN(CC)CC4)ccc3OCC)nn12.O=C(O)CC(O)(CC(=O)O)C(=O)O` was run?
Answer: -4.2%

Question: For `O=C([O-])Cc1ccccc1Nc1c(Cl)cccc1Cl.[Na+]` [DICLOFENAC SODIUM], which Inhibition is on record?
Answer: 7.01%

Question: `Cl.Clc1cccc(Cl)c1NC1=NCCN1` [CLONIDINE HYDROCHLORIDE] was tested. Which Inhibition did it give?
Answer: 4.68%

Question: For `CN(C)CCOC(c1ccc(Cl)cc1)c1ccccn1.O=C(O)/C=C\C(=O)O` (stereo not drawn) [CARBINOXAMINE MALEATE], which Inhibition is on record?
Answer: 3.54%

Question: With `CC(=O)OCC(=O)[C@@]12OC(C)(C)O[C@@H]1C[C@H]1[C@@H]3C[C@H](F)C4=CC(=O)C=C[C@]4(C)[C@@]3(F)[C@@H](O)C[C@@]12C` [FLUOCINONIDE] as the compound, how does the Inhibition read?
Answer: -2.15%

Question: `CN1CCC(=C2c3ccccc3CC(=O)c3sccc32)CC1.O=C(O)/C=C/C(=O)O` [KETOTIFEN FUMARATE] was tested. Which Inhibition did it give?
Answer: 3.55%

Question: `Cc1ccc(C)c(OCCCC(C)(C)C(=O)O)c1` [GEMFIBROZIL] was tested. Which Inhibition did it give?
Answer: 2.56%

Question: For `C[C@]12CC[C@@H]3c4ccc(O)cc4CC[C@H]3[C@@H]1CC[C@@H]2O` [ESTRADIOL], which Inhibition is on record?
Answer: -0.2%

Question: With `CC(COc1ccccc1Cc1ccccc1)N1CCCCC1.O=P(O)(O)O` (stereo not drawn) as the compound, how does the Inhibition read?
Answer: 7.84%

Question: Which Inhibition does the source give for `CCOC(=O)OC(C)OC1=C(C(=O)Nc2ccccn2)N(C)S(=O)(=O)c2ccccc21` (stereo not drawn) [AMPIROXICAM] here?
Answer: -0.97%

Question: For `CS(=O)(=O)c1ccc(-c2cc(Br)sc2-c2ccc(F)cc2)cc1` [DUP-697], which Inhibition is on record?
Answer: -0.37%

Question: How did the Inhibition turn out when `Nc1nc(N)c2nc(-c3ccccc3)c(N)nc2n1` was run?
Answer: 10.99%

Question: Which Inhibition does the source give for `Cl.Nc1c2c(nc3ccccc13)CCCC2` [TACRINE HYDROCHLORIDE] here?
Answer: 0.14%

Question: For `NCC(=O)CCC(=O)O` [AMINOLEVULINIC ACID], which Inhibition is on record?
Answer: 5.31%

Question: With `Nc1ccn([C@@H]2O[C@H](CO)[C@@H](O)[C@@H]2O)c(=O)n1` [CYTARABINE] as the compound, how does the Inhibition read?
Answer: -2.15%

Question: How did the Inhibition turn out when `CCC1(c2ccccc2)C(=O)NCNC1=O` [PRIMIDONE] was run?
Answer: 3.86%

Question: Which Inhibition does the source give for `CCC(C)(C)C(=O)O[C@H]1C[C@@H](C)C=C2C=C[C@H](C)[C@H](CC[C@@H]3C[C@@H](O)CC(=O)O3)[C@H]21` [SIMVASTATIN] here?
Answer: 6.01%

Question: For `Oc1ccc(/C=C/c2cc(O)cc(O)c2)cc1` [RESVERATROL], which Inhibition is on record?
Answer: 1.45%

Question: Which Inhibition does the source give for `CCCOc1ccc(C(=O)OCCN(CC)CC)cc1N.Cl` [PROPARACAINE HYDROCHLORIDE] here?
Answer: 2.71%

Question: With `O=C1C(CC[S+]([O-])c2ccccc2)C(=O)N(c2ccccc2)N1c1ccccc1` (stereo not drawn) [SULFINPYRAZONE] as the compound, how does the Inhibition read?
Answer: 6.57%

Question: For `Cl.O[C@@H](c1cc(C(F)(F)F)nc2c(C(F)(F)F)cccc12)[C@H]1CCCCN1`, which Inhibition is on record?
Answer: 7.08%

Question: `Nc1ccn([C@@H]2CS[C@H](CO)O2)c(=O)n1` [LAMIVUDINE] was tested. Which Inhibition did it give?
Answer: 8.04%

Question: Which Inhibition does the source give for `O=S(=O)([O-])CCS.[Na+]` [MESNA] here?
Answer: -2.71%

Question: Which Inhibition does the source give for `CCCCC(=O)N(Cc1ccc(-c2ccccc2-c2nnn[nH]2)cc1)[C@H](C(=O)O)C(C)C` here?
Answer: 3.3%

Question: For `CC(N)C12CC3CC(CC(C3)C1)C2.Cl` (stereo not drawn) [RIMANTADINE HYDROCHLORIDE], which Inhibition is on record?
Answer: -3.07%

Question: For `CC=CC(=O)N(CC)c1ccccc1C`, which Inhibition is on record?
Answer: 0.72%

Question: How did the Inhibition turn out when `CC[C@H](C)C(=O)O[C@H]1C[C@H](O)C=C2C=C[C@H](C)[C@H](CC[C@@H](O)C[C@@H](O)CC(=O)[O-])[C@H]21.[Na+]` [PRAVASTATIN SODIUM] was run?
Answer: 2.41%
